The list is not random: actives were taken first. Their share in the collection is about 11%.
Vaccinia Venus: qHTS for Stage-Specific Inhibitors of Vaccinia Orthopoxvirus: Venus Reporter Primary qHTS; actives 0.46% (n = 330,000); AID 720580, 2013; Potency, µM (highest dose often 36.5 µM), actives largely listed as inhibitors; Vaccinia virus Venus reporter expression, fluorescence; calls by dose curve; tested in A549 cells; also: nearly all actives have a fitted effect of over 30% in size
Pf growth 48h: Primary qHTS for delayed death inhibitors of the malarial parasite plastid, 48 hour incubation | P. falciparum luciferase growth in erythrocytes, 48 h | actives 5.9% (n = 310,000) | AID 504832, 2011 | Potency, µM (highest dose often 28.7 µM), hits mostly inhibitors
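Growth was read as firefly luciferase luminescence after a 48 h, 37 C, 5% CO2 exposure of compounds to reporter-bearing P. falciparum cultures (0.1% parasitemia, 2% hematocrit final) in Albumax-supplemented RPMI 1640.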
HCV inhibitor: qHTS Assay for Inhibitors of Hepatitis C Virus (HCV). AID 651820, 2012. Potency, µM (titrated, usually from 41.8 µM), usual class: inhibitors. Huh7.5.1 HCVcc-Cre infection, luciferase reporter, 44 h. actives 3.4% (n = 340,000)
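A cell-based infection assay in which seeded cells (1,000 per well) receive test compound after 4 h, are inoculated with HCVcc-Cre at approximately 0.5 moi, and are incubated 44 h before luminescence detection.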
NS1 inh: qHTS Assay for Inhibitors of Influenza NS1 Protein Function. Potency, µM (highest dose often 46.1 µM). actives 0.4% (n = 270,000); calls by dose curve; also: actives are rising curves; nearly all actives have a fitted effect of over 50% in size
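Growth recovery, yeast-based: influenza A NS1 expressed in S. cerevisiae causes slow growth, and suppressors are detected by OD600. The parent strain without NS1 is used as positive control.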
VACV mCherry inh: qHTS for Stage-Specific Inhibitors of Vaccinia Orthopoxvirus: mCherry Reporter Primary qHTS | Vaccinia virus mCherry reporter infection, fluorescence | actives 0.63% (n = 310,000) | Potency, µM (top dose mostly 36.5 µM), most hits filed as inhibitors | AID 720579, 2013; calls by dose curve; tested in A549 cells; also: nearly all actives have a fitted effect of over 35% in size
Pf growth 96h: Primary qHTS for delayed death inhibitors of the malarial parasite plastid, 96 hour incubation; P. falciparum luciferase reporter growth, 96 h; Potency, µM (top dose mostly 28.7 µM), most hits filed as inhibitors; actives 6.9% (n = 320,000)
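Two-generation exposure (96 h) targets delayed-death phenotype. Reporter parasites carrying integrated firefly luciferase, in red cells at 2% hematocrit and 0.05% parasitemia final, kept at 37 C, 5% CO2; luminescence loss indicates inhibition.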
Of the large screens only hits and unclear results are named; the others gave an inactive call; ! = not confirmed by another sample. Unless noted, calls follow the shape of the dose curve; as a rule, active = well fitted inhibition curve with a large enough effect; inconclusive = small, poorly fitted or top-dose-only effect, or another doubt; inactive = no such curve, though single readings can be large or run the other way.

CCN(CC)S(=O)(=O)c1cccc(C(=O)N[C@H](C(=O)O)C(C)C)c1	none (no result: Pf growth 48h)
O=C(c1ccc(CS(=O)c2cccc(Cl)c2)o1)N1CCN(c2ccccn2)CC1 (configuration not stated)	Pf growth 48h inconclusive, Pf growth 96h 7.4µM (no result: Vaccinia Venus, VACV mCherry inh)
Cc1cc(C)nc(NC(N)=NCCc2c[nH]c3ccccc23)n1	Vaccinia Venus inconclusive, Pf growth 48h inconclusive, HCV inhibitor 10µM, VACV mCherry inh inconclusive
Cc1nnc(SCC(=O)Nc2nccs2)o1	Pf growth 48h inconclusive, Pf growth 96h 13.1µM
COc1ccc(N=C2SCC(c3ccccc3)=NN2C)cc1	Pf growth 48h 2.6µM, HCV inhibitor inconclusive (no result: Vaccinia Venus, VACV mCherry inh)
CCCc1c(C(=O)N2CCN(c3ccccc3OC)CC2)cnn1-c1ccccc1	HCV inhibitor inconclusive
COc1ccc(CN2CCC(n3nccc3NC(=O)c3ccc4c(c3)OCO4)CC2)cc1C	Pf growth 48h 11.7µM (no result: Vaccinia Venus, VACV mCherry inh)
NC(=O)NC(=O)CC1S/C(=N/N=C/c2ccccc2)NC1=O (configuration not stated)	Pf growth 96h inconclusive
COC(=O)c1sccc1NC(=O)C1CC2CCC1C2 (configuration not stated)	none (no result: Vaccinia Venus, VACV mCherry inh, Pf growth 96h)
Cn1c(CN2CCOCC2)nnc1SCC(=O)Nc1nccs1	none (no result: Vaccinia Venus, VACV mCherry inh)
CCSc1ccc([C@@H]2[C@H]3C(=O)N(C)C(=O)[C@H]3[C@]3(C(=O)OC)CCCCN23)cc1	Vaccinia Venus inconclusive, Pf growth 48h 12µM, HCV inhibitor inconclusive, Pf growth 96h inconclusive (no result: NS1 inh)
Cc1ccc(S(=O)(=O)Nc2ccccc2CNc2ccccn2)cc1	Pf growth 48h 13µM, Pf growth 96h 6.6µM
Cn1c(=O)n(C)c2cc(NC(=O)CCl)ccc21	Pf growth 48h 1.5µM, HCV inhibitor inconclusive, Pf growth 96h inconclusive (no result: Vaccinia Venus, VACV mCherry inh)
c1ccc(Nc2nc(N3CCCCC3)nc(N3CCCCC3)n2)cc1	Pf growth 96h 9.28µM (no result: Pf growth 48h)
Cc1ccc(/C=C2\SC(=S)N(CCC(=O)NCCCN3CCOCC3)C2=O)cc1	Vaccinia Venus inconclusive, HCV inhibitor inconclusive, VACV mCherry inh inconclusive, Pf growth 96h inconclusive
Cc1c(OCC(=O)NCCCN2CCOCC2)ccc2c1oc(=O)c1ccccc12	Pf growth 48h inconclusive, Pf growth 96h inconclusive (no result: Vaccinia Venus, VACV mCherry inh)
Cc1ccc(C)c(SCC(=O)Nc2cccc(S(=O)(=O)NC3=NCCCCC3)c2)c1	HCV inhibitor inconclusive
CCOc1ccc(CCNC(=O)COC(=O)CNS(=O)(=O)c2ccc(NC(C)=O)cc2)cc1OCC	Pf growth 48h inconclusive, Pf growth 96h 8.3µM (no result: NS1 inh)
Cc1ccc(C)c(-n2nnnc2SCC(=O)Nc2c(C)n(C)n(-c3ccccc3)c2=O)c1	none (no result: Vaccinia Venus, Pf growth 48h, VACV mCherry inh)
Cc1cc(-c2nnc3n2N=C(c2ccccc2Br)CS3)n[nH]1	Pf growth 48h inconclusive, Pf growth 96h 12µM
COc1cc(-n2c(=O)c3ccccc3n(CC(=O)OCc3ccccc3)c2=O)cc(OC)c1OC	Pf growth 96h 9.28µM (no result: NS1 inh)
Cc1cccc(C(=O)n2nc(C)c(S(=O)(=O)N3CCOCC3)c2C)c1	none (no result: Pf growth 48h, HCV inhibitor, NS1 inh, Pf growth 96h)
O=C(CNC(=S)N(Cc1ccccc1Cl)C1CCCC1)NCCCN1CCOCC1	Pf growth 48h 10µM (no result: NS1 inh)
CCOC(=O)c1ccc(S(=O)(=O)N2CCN(C(=O)c3cc4ccccc4o3)CC2)cc1	Pf growth 48h 9.3µM, Pf growth 96h inconclusive (no result: NS1 inh)
Cc1ccccc1C(=O)N=c1ccn(-c2nc3ccccc3nc2NS(=O)(=O)c2ccccc2)cc1	Pf growth 48h inconclusive (no result: Vaccinia Venus, VACV mCherry inh)
CCn1c(NC(=O)c2cccc(Cn3cc(Cl)cn3)c2)nc2ccccc21	Pf growth 48h 10µM, HCV inhibitor 14µM, VACV mCherry inh inconclusive, Pf growth 96h inconclusive
CC(=O)Oc1ccc2c(=O)c(N3C(=O)c4ccccc4C3=O)c(C)oc2c1	none
O=C(CN1CCOCC1)NCc1ccccc1	Pf growth 96h inconclusive (no result: Vaccinia Venus, VACV mCherry inh)
CCc1ccc(C(=O)NNC(=O)CCN2CCN(Cc3ccccc3)CC2)cc1	Pf growth 48h 2.3µM
CCn1c(=O)c(CCC(=O)NCC2CCCO2)c(C)c2c(C)nn(-c3ccccc3)c21 (configuration not stated)	HCV inhibitor 13µM
Cc1cc(N2CCN(c3cccc(C(F)(F)F)c3)CC2)n2ncnc2n1	Pf growth 48h inconclusive (no result: VACV mCherry inh, Pf growth 96h)
O=C(OC1C[C@H]2CC[C@@H](C1)[N+]21CCCC1)C(O)(c1ccccc1)c1ccccc1 (some centres not stated)	Pf growth 48h 6.7µM (no result: Vaccinia Venus, HCV inhibitor, NS1 inh, VACV mCherry inh)
Cc1ccc(COc2coc(CN3CCN(C(=O)c4ccco4)CC3)cc2=O)cc1	Pf growth 48h 12µM, Pf growth 96h inconclusive (no result: NS1 inh)
O=S1(=O)c2ccccc2C(O)(c2ccccc2)c2ccccc21	none (no result: Pf growth 48h, NS1 inh, Pf growth 96h)
CN1C(=O)C(=Cc2sc(=O)n(-c3ccccc3)c2N2CCCCC2)C(=O)N(C)C1=O	Pf growth 48h inconclusive, Pf growth 96h inconclusive
CCOc1ccc(N2CC(C(=O)OCC(=O)NCc3ccccc3)CC2=O)cc1 (configuration not stated)	Pf growth 96h inconclusive
COc1ccc(/C=C/C(=O)NC(=S)NNC(=O)c2cnccn2)cc1	Pf growth 48h 2.1µM, HCV inhibitor inconclusive, Pf growth 96h inconclusive (no result: Vaccinia Venus, VACV mCherry inh)
CCOC(=O)CSc1nnc(CNC(=O)c2ccc(OC)cc2OC)n1C	none (no result: Vaccinia Venus, VACV mCherry inh)
CCN(CC)c1nc(Oc2ccc(C(=O)OC)cc2)nc(N2CCOCC2)n1	HCV inhibitor inconclusive (no result: Vaccinia Venus, VACV mCherry inh)
CCOCc1cnc(C)nc1NCC(=O)c1c(C)n(C)c2ccc(OC)cc12	Pf growth 48h 7.38µM
Cc1cc(C(C)(C)C)cc(C)c1C[n+]1ccc2ccccc2c1	Pf growth 48h 1.17µM, HCV inhibitor inconclusive, Pf growth 96h 1.31µM (no result: Vaccinia Venus, VACV mCherry inh)
COc1cc(C2c3c(oc4ccccc4c3=O)C(=O)N2c2ccc(C)cn2)ccc1O (configuration not stated)	Pf growth 96h 14.7µM
CC(C)Cn1c(-c2ccc(F)cc2)n[nH]c1=S	none (no result: VACV mCherry inh)
C[C@H](c1ccccc1)N1C[C@H](COCc2ccccc2)Oc2cc(N3CC[C@H](O)C3)ccc2S1(=O)=O	none (no result: Pf growth 48h, HCV inhibitor, NS1 inh, Pf growth 96h)
Clc1ccc(-n2ncc3c(NCc4ccc5c(c4)OCO5)ncnc32)cc1	Vaccinia Venus inconclusive (no result: Pf growth 48h, VACV mCherry inh)
COc1ccc(C2=Nn3c(nnc3-c3ccccc3OC)SC2)cc1OC	Pf growth 48h 10µM, HCV inhibitor inconclusive, VACV mCherry inh inconclusive, Pf growth 96h 3.7µM!

Compound activity (PubChem)
